PubChem BioAssay (NCI)
The panel holds about 83,000 compounds, 20% with a hit somewhere; the sample as a whole holds those more often.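 Results are percent growth after 48 hours of single-concentration exposure. 100 means growth as in untreated cells, lower positive values show inhibition; negative values down to -100 show cell death.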 Activity calls are given as the source filed them. Rule for the calls: active = growth percent below 10; inactive = the rest.

Tests used:
Test in all cases: NCI-60 one-dose screen, 48 h (100 = growth as untreated, 0 = no growth, -100 = all killed)
Settings in all cases: 10 µM unless noted
HCT-15 colon = system: HCT-15 colon
HT29 colon = system: HT29 colon
SNB-75 CNS = system: SNB-75 CNS
SNB-19 CNS = system: SNB-19 CNS
U251 CNS = system: U251 CNS
PC-3 prostate = system: PC-3 prostate
SK-MEL-5 melanoma = system: SK-MEL-5 melanoma
UACC-62 melanoma = system: UACC-62 melanoma
LOX IMVI melanoma = system: LOX IMVI melanoma
SK-MEL-28 melanoma = system: SK-MEL-28 melanoma
SK-MEL-2 melanoma = system: SK-MEL-2 melanoma
EKVX NSCLC = system: EKVX NSCLC
SN12C renal = system: SN12C renal
UO-31 renal = system: UO-31 renal
TK-10 renal = system: TK-10 renal
ACHN renal = system: ACHN renal
CAKI-1 renal = system: CAKI-1 renal
A498 renal = system: A498 renal
MOLT-4 leukemia = system: MOLT-4 leukemia
CCRF-CEM leukemia = system: CCRF-CEM leukemia

Measured: growth

NC(=S)N1N=C(c2ccc(Cl)cc2)CC1c1cc2ccccc2[nH]c1=O (stereo not given)
inactive: HCT-15 colon 104% | HT29 colon 95.3% | SNB-75 CNS 106% | SNB-19 CNS 101% | U251 CNS 107% | PC-3 prostate 87.5% | SK-MEL-5 melanoma 107% | UACC-62 melanoma 97.7% | LOX IMVI melanoma 105% | SK-MEL-28 melanoma 115% | SK-MEL-2 melanoma 103% | EKVX NSCLC 109% | SN12C renal 104% | UO-31 renal 82.7% | TK-10 renal 109% | ACHN renal 107% | CAKI-1 renal 114% | A498 renal 89.5% | MOLT-4 leukemia 72.5%

Clc1cccc(CNc2c3ccccc3nc3ccccc23)c1
active: HT29 colon 8.62% | LOX IMVI melanoma 1.75% | MOLT-4 leukemia 1.13%
inactive: HCT-15 colon 14% | SNB-75 CNS 68.7% | SNB-19 CNS 26.4% | U251 CNS 22.7% | PC-3 prostate 23.5% | SK-MEL-5 melanoma 66.2% | UACC-62 melanoma 52.6% | SK-MEL-28 melanoma 66.2% | SK-MEL-2 melanoma 77.3% | EKVX NSCLC 27.2% | SN12C renal 23.6% | UO-31 renal 16% | TK-10 renal 52.1% | ACHN renal 15.7% | CAKI-1 renal 28.2% | CCRF-CEM leukemia 18.1%

Cc1c(C(=O)Nc2ccccc2F)sc2c(=O)[nH]cnc12
inactive: HCT-15 colon 59% | HT29 colon 63.8% | SNB-75 CNS 77.9% | SNB-19 CNS 96% | U251 CNS 89.7% | PC-3 prostate 81.9% | SK-MEL-5 melanoma 92.3% | UACC-62 melanoma 78.4% | LOX IMVI melanoma 85% | SK-MEL-28 melanoma 94.3% | SK-MEL-2 melanoma 53.9% | EKVX NSCLC 91% | SN12C renal 96.2% | UO-31 renal 74.6% | TK-10 renal 90.8% | ACHN renal 102% | CAKI-1 renal 74.7% | CCRF-CEM leukemia 90.4%

CC[C@H](C)[C@H](N)C(=O)O
inactive: HCT-15 colon 107% | HT29 colon 109% | SNB-75 CNS 99.1% | SNB-19 CNS 105% | U251 CNS 107% | PC-3 prostate 99.1% | SK-MEL-5 melanoma 101% | UACC-62 melanoma 102% | LOX IMVI melanoma 98.7% | SK-MEL-28 melanoma 109% | SK-MEL-2 melanoma 109% | EKVX NSCLC 107% | SN12C renal 101% | UO-31 renal 83.9% | TK-10 renal 121% | ACHN renal 103% | CAKI-1 renal 95.6% | A498 renal 91% | MOLT-4 leukemia 116%

COc1ccc(C(=O)OC2C(OC3C(O)COC(O[C@H]4C[C@H]5[C@@H]6CC=C7C[C@@H](O)CC[C@]7(C)[C@H]6CC[C@]5(C)[C@H]4[C@H](C)C(=O)CCC(C)C)C3OC(N)=O)OCC(O)C2O)cc1 (stereo not given in full)
inactive: EKVX NSCLC 19.5% | SN12C renal 44.7%
active: HCT-15 colon 6.08% | HT29 colon 4.99% | SNB-75 CNS -10% | SNB-19 CNS -28.2% | U251 CNS -53.3% | PC-3 prostate -28.1% | SK-MEL-5 melanoma -86.8% | UACC-62 melanoma -57.7% | LOX IMVI melanoma -58.3% | SK-MEL-28 melanoma -59.1% | SK-MEL-2 melanoma -62% | UO-31 renal -39% | TK-10 renal -1.71% | CAKI-1 renal -36.7% | A498 renal -80.1% | CCRF-CEM leukemia -25.8% | MOLT-4 leukemia -42.3%

CC(C)CCSc1nc(-c2ccc(F)cc2)c(C#N)c(N2CCN(C)CC2)n1
inactive: HCT-15 colon 83.6% | HT29 colon 82.2% | SNB-75 CNS 73% | SNB-19 CNS 91.7% | U251 CNS 77.6% | PC-3 prostate 65% | SK-MEL-5 melanoma 90.4% | UACC-62 melanoma 87.2% | LOX IMVI melanoma 77.6% | SK-MEL-28 melanoma 96.5% | SK-MEL-2 melanoma 77.4% | EKVX NSCLC 87.8% | SN12C renal 88.8% | TK-10 renal 88.2% | ACHN renal 76.5% | CAKI-1 renal 60.8% | A498 renal 69.7% | CCRF-CEM leukemia 78.9% | MOLT-4 leukemia 72.5%

O=c1c2cc(Cl)ccc2oc2ccc(OCCCCCN3CCCCC3)cc12
inactive: SNB-75 CNS 102% | SNB-19 CNS 77.5% | U251 CNS 46% | PC-3 prostate 69.1% | SK-MEL-28 melanoma 12% | SK-MEL-2 melanoma 64.8% | EKVX NSCLC 70.3% | SN12C renal 65.1% | UO-31 renal 60.7% | TK-10 renal 69.2% | CAKI-1 renal 70.8% | A498 renal 75.6% | CCRF-CEM leukemia 39.8% | MOLT-4 leukemia 25.2%
active: HCT-15 colon -14.7% | HT29 colon -27.9% | SK-MEL-5 melanoma -26.2% | UACC-62 melanoma -52.7% | LOX IMVI melanoma -6.06%

Cc1c(C(=O)CCl)c(=O)n(-c2ccccc2)n1C
inactive: HCT-15 colon 40% | HT29 colon 36.2% | SNB-75 CNS 76.3% | SNB-19 CNS 94.5% | U251 CNS 65.8% | PC-3 prostate 55.5% | SK-MEL-5 melanoma 87.9% | UACC-62 melanoma 74.1% | LOX IMVI melanoma 62% | SK-MEL-28 melanoma 65% | SK-MEL-2 melanoma 71.4% | EKVX NSCLC 76.8% | SN12C renal 86% | UO-31 renal 64.2% | TK-10 renal 40.1% | CAKI-1 renal 29.8% | A498 renal 77.4% | MOLT-4 leukemia 24.8%

COc1ccc2c(c1)OC1=C(C(=O)OC1)C2c1cc(OC)c2c(c1)OCCO2 (stereo not given)
inactive: HCT-15 colon 12.8% | SNB-75 CNS 30% | SNB-19 CNS 38.8% | U251 CNS 20.5% | PC-3 prostate 25.6% | UACC-62 melanoma 36.3% | LOX IMVI melanoma 21.3% | SK-MEL-28 melanoma 45.4% | SK-MEL-2 melanoma 41.3% | EKVX NSCLC 55.5% | SN12C renal 27.5% | UO-31 renal 46.2% | TK-10 renal 76.2% | CAKI-1 renal 48.1% | CCRF-CEM leukemia 15% | MOLT-4 leukemia 20.8%
active: HT29 colon 5.47% | SK-MEL-5 melanoma -17.7% | A498 renal -1.6%

CCOC(=O)Nc1ccc2nc(Sc3ccc(Cl)cc3)sc2c1
active: SNB-75 CNS -12% | SK-MEL-5 melanoma 6.76%
inactive: HCT-15 colon 25.5% | HT29 colon 19.4% | SNB-19 CNS 48.3% | U251 CNS 36.1% | PC-3 prostate 34.3% | UACC-62 melanoma 33.8% | LOX IMVI melanoma 47.9% | SK-MEL-28 melanoma 38.1% | SK-MEL-2 melanoma 46.8% | EKVX NSCLC 57.6% | SN12C renal 40.4% | UO-31 renal 43.9% | TK-10 renal 53.1% | CAKI-1 renal 19.2% | A498 renal 58% | CCRF-CEM leukemia 20.2% | MOLT-4 leukemia 37.8%

O=S(=O)(Cc1ccc(Cl)cc1Cl)c1ccc(Cl)cc1
inactive: HCT-15 colon 31.8% | SNB-75 CNS 18.8% | SNB-19 CNS 44% | U251 CNS 25.8% | PC-3 prostate 31.1% | SK-MEL-5 melanoma 39.8% | UACC-62 melanoma 44.6% | LOX IMVI melanoma 15.7% | SK-MEL-28 melanoma 65.9% | SK-MEL-2 melanoma 31.1% | EKVX NSCLC 63.4% | SN12C renal 49.4% | UO-31 renal 46.2% | TK-10 renal 32.6% | ACHN renal 55.7% | CAKI-1 renal 38.1% | CCRF-CEM leukemia 10.8% | MOLT-4 leukemia 33.3%
active: HT29 colon 9.72%

CC(=O)O[C@H]1CC[C@]2(C)[C@H]3CC=C4[C@@H]5CC(C)(C)CC[C@]5(C(=O)OCC(COC(=O)C(Cl)Cl)(COC(=O)C(Cl)Cl)NC(=O)C(Cl)Cl)CC[C@@]4(C)[C@]3(C)CC[C@H]2C1(C)C
inactive: HCT-15 colon 46.7% | SNB-75 CNS 85.9% | SNB-19 CNS 90.4% | U251 CNS 45.1% | PC-3 prostate 22.7% | SK-MEL-5 melanoma 71.9% | UACC-62 melanoma 84.4% | LOX IMVI melanoma 65.9% | SK-MEL-28 melanoma 87.3% | SK-MEL-2 melanoma 77.7% | EKVX NSCLC 65% | SN12C renal 71.8% | UO-31 renal 62.5% | TK-10 renal 78.1% | ACHN renal 62.4% | CAKI-1 renal 63% | CCRF-CEM leukemia 64.8% | MOLT-4 leukemia 44.9%
active: HT29 colon 8.55%

O/N=C1\c2ccccc2-c2ccc(Br)cc21
inactive: HCT-15 colon 102% | HT29 colon 101% | SNB-75 CNS 107% | SNB-19 CNS 104% | U251 CNS 104% | PC-3 prostate 101% | SK-MEL-5 melanoma 104% | UACC-62 melanoma 105% | LOX IMVI melanoma 105% | SK-MEL-28 melanoma 118% | SK-MEL-2 melanoma 115% | EKVX NSCLC 88.6% | SN12C renal 101% | UO-31 renal 81.6% | TK-10 renal 108% | ACHN renal 94.2% | CAKI-1 renal 91.6% | CCRF-CEM leukemia 71.8% | MOLT-4 leukemia 89.2%

CCN(CC)CC(=O)Nc1c(C)ccc(N)c1C
inactive: HCT-15 colon 97.1% | HT29 colon 91.7% | SNB-75 CNS 91.7% | SNB-19 CNS 100% | U251 CNS 96.1% | PC-3 prostate 97.5% | SK-MEL-5 melanoma 99.6% | UACC-62 melanoma 97.6% | LOX IMVI melanoma 96.4% | SK-MEL-28 melanoma 107% | SK-MEL-2 melanoma 99.4% | EKVX NSCLC 96.5% | SN12C renal 99.4% | UO-31 renal 86.2% | TK-10 renal 100% | ACHN renal 112% | CAKI-1 renal 102% | CCRF-CEM leukemia 112% | MOLT-4 leukemia 115%

COCc1nc(NS(=O)(=O)c2ccc(N)cc2)nc(C)c1Br
inactive: HCT-15 colon 97.7% | HT29 colon 88.6% | SNB-75 CNS 89.4% | SNB-19 CNS 108% | U251 CNS 103% | PC-3 prostate 101% | SK-MEL-5 melanoma 102% | UACC-62 melanoma 101% | LOX IMVI melanoma 94.1% | SK-MEL-28 melanoma 105% | SK-MEL-2 melanoma 96.6% | EKVX NSCLC 95.9% | SN12C renal 108% | UO-31 renal 95.4% | TK-10 renal 93.1% | CAKI-1 renal 102% | A498 renal 118% | CCRF-CEM leukemia 103% | MOLT-4 leukemia 103%

C[Si](C)(C)C(c1ccccc1)c1ccccc1
inactive: HCT-15 colon 91.8% | HT29 colon 101% | SNB-75 CNS 102% | SNB-19 CNS 111% | U251 CNS 100% | PC-3 prostate 80.3% | SK-MEL-5 melanoma 115% | UACC-62 melanoma 108% | LOX IMVI melanoma 95.9% | SK-MEL-28 melanoma 115% | SK-MEL-2 melanoma 127% | EKVX NSCLC 109% | SN12C renal 102% | UO-31 renal 82.3% | TK-10 renal 108% | CAKI-1 renal 86.2% | A498 renal 99.7% | CCRF-CEM leukemia 79.4% | MOLT-4 leukemia 81.8%

CC(=O)CC(c1ccc([N+](=O)[O-])cc1)c1c(O)c2ccccc2oc1=O (stereo not given)
inactive: HCT-15 colon 110% | HT29 colon 106% | SNB-75 CNS 81.7% | SNB-19 CNS 109% | U251 CNS 104% | PC-3 prostate 92% | SK-MEL-5 melanoma 91.9% | UACC-62 melanoma 100% | LOX IMVI melanoma 101% | SK-MEL-28 melanoma 113% | SK-MEL-2 melanoma 97% | EKVX NSCLC 108% | SN12C renal 92.2% | UO-31 renal 76.7% | TK-10 renal 105% | CAKI-1 renal 94.1% | A498 renal 70.3% | MOLT-4 leukemia 100%
